Only some compounds are listed: those with a hit (about 3.2% of all), similar ones and a draw of the others.
RGS12 GoLoco inh – RGS12 GoLoco-Gai1 interaction inhibition; P63096; Potency, µM (top dose mostly 61.6 µM), actives largely listed as inhibitors; 0.44% of 230,000 active; AID 880; Gai1:RGS12 GoLoco peptide FP, rhodamine, 10 min; active means well fitted inhibition curve with a large enough effect, not every such curve was filed as active; inactive means no such curve, though single readings can be large or run the other way; further: nearly all actives have a fitted effect of over 30% in size
Target sequence (P63096 whole entry, looked up): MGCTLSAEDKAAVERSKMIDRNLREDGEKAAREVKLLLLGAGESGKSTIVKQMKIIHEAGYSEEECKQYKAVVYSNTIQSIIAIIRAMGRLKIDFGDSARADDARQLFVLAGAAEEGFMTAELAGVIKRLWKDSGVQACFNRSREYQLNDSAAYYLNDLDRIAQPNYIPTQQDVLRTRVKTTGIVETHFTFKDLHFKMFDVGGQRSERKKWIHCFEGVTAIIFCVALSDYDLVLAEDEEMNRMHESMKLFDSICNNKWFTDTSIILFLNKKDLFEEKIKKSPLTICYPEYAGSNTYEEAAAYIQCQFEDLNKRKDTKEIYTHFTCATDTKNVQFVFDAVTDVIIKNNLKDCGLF
Tau ThT inhib – tau fibrillization inhibition (ThT binding); P10636; recombinant tau K18 P301L, heparin-induced fibrillization, ThT fluorescence; Potency, µM (highest dose often 57.4 µM), most hits filed as inhibitors; 2.1% of 270,000 active; AID 1460; further: nearly all actives have a fitted effect of over 55% in size
Target sequence (P10636 561-689 P618L limits assumed): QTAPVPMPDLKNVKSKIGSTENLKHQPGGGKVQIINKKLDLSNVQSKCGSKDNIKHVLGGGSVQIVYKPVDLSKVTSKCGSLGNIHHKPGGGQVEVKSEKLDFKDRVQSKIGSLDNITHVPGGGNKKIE
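In this qHTS, human K18 P301L tau is incubated with compound and heparin for 6 hr at 37 C, and Thioflavin T fluorescence then reports fibril load.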
TRb-SRC2 inh – disrupts binding of human TR beta to SRC2; P10828; TRbeta-SRC2 peptide binding, fluorescence polarization; receptor liganded with 1 µM T3; Potency, µM (highest dose often 106 µM), most hits filed as inhibitors; 0.065% of 280,000 active; AID 1469; further: nearly all actives have a fitted effect of over 50% in size
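Read-out is fluorescence polarization (555 nm excitation, 632 nm emission) of a Texas Red SRC2 coactivator peptide; loss of signal reflects blocked binding to human TRb ligand-binding domain in the presence of 1 uM T3.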
TR SRC2 fluor cs – counter-screen for TRb-SRC2 inhibitors: fluorescence interference; TRb/SRC2 Texas Red total fluorescence interference; Potency, µM (series often up to 106 µM); 0.29% of 280,000 active; active means well fitted curve in either direction with a large enough effect; inconclusive means small, poorly fitted or top-dose-only effect
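Flags fluorescent or light-absorbing compounds by total fluorescence, S + 2P, at 555 nm excitation and 632 nm emission. Mixture: 20 nM Texas Red SRC2 peptide, 0.6 uM human TRb LBD, 1 uM T3, 5% DMSO; compound exposure 5 h at ambient temperature.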
Tau FP inhib – blocks human tau fibril formation measured by polarization; P10636; K18 P301L tau heparin fibrillization, Alexa594 FP, 6 h; Potency, µM (highest dose often 57.7 µM), actives largely listed as inhibitors; 0.39% of 280,000 active; further: nearly all actives have a fitted effect of over 55% in size
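Recombinant K18 P301L […], labeled with Alexa 594 at 0.24 uM over 15 uM unlabeled; heparin inducer 20 uM final; 37 C, 6 hr; FP endpoint.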
Tau fluor counter – counter-screen for tau fibril formation inhibitors; 0.93% of 280,000 active; AID 1463; tau K18 P301L Alexa594 fluorescence, heparin fibrillization; Potency, µM (doses to about 57.7 µM); further: nearly all actives have a fitted effect of over 55% in size
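Human tau K18 P301L (15 uM unlabeled, 0.24 uM Alexa 594-labeled) in 100 mM sodium acetate pH 7 with 20 uM heparin, 6 hr at 37 C. ThT 30 uM added, 1 hr ambient; Alexa 594 FP and total fluorescence read at 555/632 nm.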
Hits are given with their value; [ ] = dose if it differs, or a comment. Unless noted, the call rests on the fitted dose curve; in most records, active means well fitted curve in the direction sought with a large enough effect; inconclusive means small, poorly fitted or top-dose-only effect, or another doubt; inactive means no such curve, though single readings can be large; an effect the other way counts as inactive or inconclusive.

`CN1c2ccsc2C(O)=C(C(=S)Nc2ccc(F)c(Cl)c2)S1(=O)=O` gave RGS12 GoLoco inh inactive, Tau ThT inhib 20µM, TRb-SRC2 inh inactive, TR SRC2 fluor cs inactive, Tau FP inhib inconclusive and Tau fluor counter inconclusive.
`COc1ccc(C(=O)Nc2ccc3nc4c(c(Nc5ccccc5OC)c3c2)CCCC4)c(OC)c1` gave Tau ThT inhib 18µM, TRb-SRC2 inh inactive, TR SRC2 fluor cs inactive, Tau FP inhib inactive and Tau fluor counter inconclusive.
Cc1[nH]c2ccccc2c1Cc1nnc(SCc2ccccc2)o1 was read as RGS12 GoLoco inh inactive, Tau ThT inhib inconclusive, TRb-SRC2 inh inactive, TR SRC2 fluor cs inactive, Tau FP inhib inconclusive and Tau fluor counter 18µM[quencher].
`CN1C=C/C(=C\c2cc[n+](C)c3ccccc23)c2ccccc21` gave RGS12 GoLoco inh inactive, Tau ThT inhib 14.1µM, TRb-SRC2 inh inactive, TR SRC2 fluor cs inactive, Tau FP inhib inconclusive and Tau fluor counter inconclusive.
COc1ccc(Nc2nc(-c3cccc([N+](=O)[O-])c3)nc3ccccc23)cc1 was read as RGS12 GoLoco inh inactive, Tau ThT inhib inconclusive, TRb-SRC2 inh inactive, TR SRC2 fluor cs inactive, Tau FP inhib inconclusive and Tau fluor counter 3.5µM[quencher].
Screening C(=C\c1ccco1)/C1=NN(c2ccccc2)C(c2ccco2)C1 (stereo unspecified) returned RGS12 GoLoco inh inactive, Tau ThT inhib inconclusive, TRb-SRC2 inh inactive, TR SRC2 fluor cs inactive, Tau FP inhib inactive and Tau fluor counter inconclusive.
`COc1ccc(Nc2ncnc3sc(-c4ccccc4)cc23)cc1` gave RGS12 GoLoco inh inactive, Tau ThT inhib inconclusive, TRb-SRC2 inh inactive, TR SRC2 fluor cs inactive, Tau FP inhib inconclusive and Tau fluor counter 7.9µM[quencher].
Screening CCCN(CCO)CCCc1ccccc1 returned RGS12 GoLoco inh inactive, Tau ThT inhib inactive, TRb-SRC2 inh inactive, TR SRC2 fluor cs inactive, Tau FP inhib inactive and Tau fluor counter inactive.
Cc1noc(C)c1-c1ccc2ncnc(NCc3cccnc3)c2c1 was read as RGS12 GoLoco inh inactive.
Screening CCN(CC)S(=O)(=O)c1ccc(C(=O)NCCSc2c(-c3ccc(OC)cc3)[nH]c3ccccc23)cc1 returned Tau ThT inhib inactive, TRb-SRC2 inh inactive, TR SRC2 fluor cs inactive, Tau FP inhib inactive and Tau fluor counter 4µM[quencher].
Screening Cc1c(CBr)[n+](=O)c2c(n1[O-])C(Br)CCC2Br (stereo unspecified) returned RGS12 GoLoco inh inactive, Tau ThT inhib 25µM, TRb-SRC2 inh inactive, TR SRC2 fluor cs inactive, Tau FP inhib inconclusive and Tau fluor counter inactive.
`CC1(C)Cc2c(c(N3CCOCC3)nc3snc(N)c23)CO1` gave RGS12 GoLoco inh inactive, Tau ThT inhib 13µM, TRb-SRC2 inh inactive, TR SRC2 fluor cs inactive, Tau FP inhib inconclusive and Tau fluor counter inactive.
`O=C(Cn1cc(S(=O)(=O)N2CCN(c3ccccc3F)CC2)c2ccccc2c1=O)Nc1cccc(C(F)(F)F)c1` gave Tau ThT inhib inactive, TRb-SRC2 inh inactive, TR SRC2 fluor cs inactive, Tau FP inhib 14µM and Tau fluor counter inactive.
Screening O=C(CCCc1ccccc1)Nc1cccc(C(=O)O)c1 returned RGS12 GoLoco inh inactive, Tau ThT inhib inactive, TRb-SRC2 inh inactive, TR SRC2 fluor cs inactive, Tau FP inhib inactive and Tau fluor counter inactive.
For Cc1ccc(OCCNc2cc(N3CCN(CCO)CC3)ccc2[N+](=O)[O-])cc1C the results were RGS12 GoLoco inh inactive, Tau ThT inhib 16µM, TRb-SRC2 inh inactive, TR SRC2 fluor cs inactive, Tau FP inhib inactive and Tau fluor counter inconclusive.
For O=c1cc(-c2ccccc2)[nH]c2[nH]n(-c3ccccc3)c(=O)c12 the results were RGS12 GoLoco inh inactive, Tau ThT inhib 20µM, TRb-SRC2 inh inactive, TR SRC2 fluor cs inactive, Tau FP inhib inconclusive and Tau fluor counter inactive.
Cc1ccc2c(c1)C(=O)OC2=O was read as TRb-SRC2 inh inactive and TR SRC2 fluor cs inactive.
Screening CCCCC/C=C\C/C=C\C/C=C\C/C=C\CCCCCC(=O)NCCCC(=O)O returned RGS12 GoLoco inh inactive, Tau ThT inhib inactive, TRb-SRC2 inh inactive, TR SRC2 fluor cs inactive, Tau FP inhib inactive and Tau fluor counter inactive.
For COc1cc2c(cc1OC)C(c1ccc(-c3ccc(Cl)c(Cl)c3)o1)=NCC2 the results were RGS12 GoLoco inh inactive, Tau ThT inhib 11µM, TRb-SRC2 inh inactive, TR SRC2 fluor cs inactive, Tau FP inhib inactive and Tau fluor counter inconclusive.
Screening CC1(C)Cc2c(c(N3CCOCC3)nc3snc(Br)c23)CO1 returned RGS12 GoLoco inh inactive, Tau ThT inhib inconclusive, TRb-SRC2 inh inactive, TR SRC2 fluor cs inactive, Tau FP inhib inactive and Tau fluor counter inactive.
Screening CSc1nc(N)c2ncn([C@@H]3O[C@H](COP(=O)(O)OP(=O)(O)OP(=O)(O)O)[C@H](O)[C@H]3O)c2n1 returned RGS12 GoLoco inh inactive, Tau ThT inhib inactive, TRb-SRC2 inh inactive, TR SRC2 fluor cs inactive, Tau FP inhib inactive and Tau fluor counter inactive.
`COCCCNc1oc(-c2ccc(COc3ccc(Cl)cc3)o2)nc1C#N` gave Tau ThT inhib inconclusive, TRb-SRC2 inh inactive, TR SRC2 fluor cs inactive, Tau FP inhib inconclusive and Tau fluor counter 11µM[quencher].
Screening O=c1c(C(c2ccc(Cl)cc2)c2c(O)nc3n(c2=O)CCCS3)c(O)nc2n1CCCS2 returned RGS12 GoLoco inh inactive, Tau ThT inhib 11µM, TRb-SRC2 inh inactive, TR SRC2 fluor cs inactive, Tau FP inhib inconclusive and Tau fluor counter inactive.
COC(=O)[C@H](COC(C)(C)C)NC(=O)O[C@@H]1C(=O)c2cc(OC)ccc2O[C@H]1c1cccc(OC)c1 was read as RGS12 GoLoco inh inactive, Tau ThT inhib inactive, TRb-SRC2 inh inactive, TR SRC2 fluor cs inactive, Tau FP inhib inactive and Tau fluor counter inactive.
Screening O=C(O)[C@@H]1CCN(Cc2oc(CO)cc(=O)c2O)C1 returned RGS12 GoLoco inh inactive[14.2 µM].
Screening O=S(=O)(c1ccc(NC(=S)NCCC(c2ccccc2)c2ccccc2)cc1)N1CCOCC1 returned RGS12 GoLoco inh inactive, Tau ThT inhib inactive, TRb-SRC2 inh inactive, TR SRC2 fluor cs inactive, Tau FP inhib 14µM and Tau fluor counter inconclusive.
For CC(C)(C)N1C(=O)[C@H]2[C@H]3[C@H](O)[C@H](O)C/C(=N/NC(=O)OCc4ccccc4)[C@H]3CC[C@@H]2C1=O the results were Tau ThT inhib inactive[11.5 µM], TRb-SRC2 inh inactive[11.2 µM], TR SRC2 fluor cs inactive[11.2 µM], Tau FP inhib inactive[11.6 µM] and Tau fluor counter inactive[11.6 µM].
CCOC(=O)Cc1cc(=O)c2c(=O)n(-c3ccccc3)[nH]c2[nH]1 was read as RGS12 GoLoco inh inactive, Tau ThT inhib inconclusive, TRb-SRC2 inh inactive, TR SRC2 fluor cs inactive, Tau FP inhib inactive and Tau fluor counter inactive.
`COc1ccc(CCN2C(=O)CC(Nc3ccc(N4CCOCC4)cc3)C2=O)cc1OC` (stereo unspecified) gave RGS12 GoLoco inh inactive, Tau ThT inhib 13µM, TRb-SRC2 inh inactive, TR SRC2 fluor cs inactive, Tau FP inhib inactive and Tau fluor counter inactive.

Compound activity (PubChem)
